The labels stand for the following.
T1: RBFOX1 RRM RbFoxmut (Fox-RRM*) (Homo sapiens, UniProt Q9NWB1 109-208, R118D;E147R;N151S;E152T)
T1 sequence: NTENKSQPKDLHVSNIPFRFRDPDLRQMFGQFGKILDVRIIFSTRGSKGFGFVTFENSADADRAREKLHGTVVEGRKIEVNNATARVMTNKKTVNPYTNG

B1: UACUCAU (DNA:RNA)
RNA: GGGAGACCGGAAUUCAGAUUGUCCUACUCAUUUAAAUCCCGUCGUAGCCACCA
DNA 1: CAATCTGAATTCCGGTCTCCC
DNA 2: TGGTGGCTACGACGGGATT
B2: CUACUCU (DNA:RNA)
RNA: B1 RNA with U25C, A26U, C27A, U28C, C29U, A30C
DNA 1: CAATCTGAATTCCGGTCTCCC
DNA 2: TGGTGGCTACGACGGGATT
B3: ACAGGAC (DNA:RNA)
RNA: B1 RNA with U25A, A26C, C27A, U28G, C29G, U31C
DNA 1: CAATCTGAATTCCGGTCTCCC
DNA 2: TGGTGGCTACGACGGGATT
B4: GGGAGUU (DNA:RNA)
RNA: B1 RNA with U25G, A26G, C27G, U28A, C29G, A30U
DNA 1: CAATCTGAATTCCGGTCTCCC
DNA 2: TGGTGGCTACGACGGGATT
B5: CUCGGGU (DNA:RNA)
RNA: B1 RNA with U25C, A26U, U28G, C29G, A30G
DNA 1: CAATCTGAATTCCGGTCTCCC
DNA 2: TGGTGGCTACGACGGGATT
B6: AACUACA (DNA:RNA)
RNA: B1 RNA with U25A, C29A, A30C, U31A
DNA 1: CAATCTGAATTCCGGTCTCCC
DNA 2: TGGTGGCTACGACGGGATT
B7: GCUCAGC (DNA:RNA)
RNA: GGGAGACCGGAAUUCAGAUUGUCCGCUCAGCUUAAAUCCCGUCGUAGCCACCA
DNA 1: CAATCTGAATTCCGGTCTCCC
DNA 2: TGGTGGCTACGACGGGATT
B8: GGGGGGU (DNA:RNA)
RNA: B7 RNA with C26G, U27G, C28G, A29G, C31U
DNA 1: CAATCTGAATTCCGGTCTCCC
DNA 2: TGGTGGCTACGACGGGATT
B9: GGGUUGU (DNA:RNA)
RNA: B7 RNA with C26G, U27G, C28U, A29U, C31U
DNA 1: CAATCTGAATTCCGGTCTCCC
DNA 2: TGGTGGCTACGACGGGATT
B10: GGGUUUU (DNA:RNA)
RNA: B1 RNA with U25G, A26G, C27G, C29U, A30U
DNA 1: CAATCTGAATTCCGGTCTCCC
DNA 2: TGGTGGCTACGACGGGATT
B11: GUCCGGG (DNA:RNA)
RNA: B7 RNA with C26U, U27C, A29G, C31G
DNA 1: CAATCTGAATTCCGGTCTCCC
DNA 2: TGGTGGCTACGACGGGATT
B12: GUCGGGU (DNA:RNA)
RNA: B7 RNA with C26U, U27C, C28G, A29G, C31U
DNA 1: CAATCTGAATTCCGGTCTCCC
DNA 2: TGGTGGCTACGACGGGATT
B13: GGGUUUG (DNA:RNA)
RNA: B7 RNA with C26G, U27G, C28U, A29U, G30U, C31G
DNA 1: CAATCTGAATTCCGGTCTCCC
DNA 2: TGGTGGCTACGACGGGATT
B14: AAGCAAG (DNA:RNA)
RNA: B7 RNA with G25A, C26A, U27G, G30A, C31G
DNA 1: CAATCTGAATTCCGGTCTCCC
DNA 2: TGGTGGCTACGACGGGATT
B15: UGCCAGG (DNA:RNA)
RNA: B7 RNA with G25U, C26G, U27C, C31G
DNA 1: CAATCTGAATTCCGGTCTCCC
DNA 2: TGGTGGCTACGACGGGATT
B16: UCCCAGC (DNA:RNA)
RNA: B7 RNA with G25U, U27C
DNA 1: CAATCTGAATTCCGGTCTCCC
DNA 2: TGGTGGCTACGACGGGATT
B17: AAUUCGA (DNA:RNA)
RNA: B1 RNA with U25A, C27U, A30G, U31A
DNA 1: CAATCTGAATTCCGGTCTCCC
DNA 2: TGGTGGCTACGACGGGATT
B18: GGUACUG (DNA:RNA)
RNA: B7 RNA with C26G, C28A, A29C, G30U, C31G
DNA 1: CAATCTGAATTCCGGTCTCCC
DNA 2: TGGTGGCTACGACGGGATT
B19: GCAUCUC (DNA:RNA)
RNA: B7 RNA with U27A, C28U, A29C, G30U
DNA 1: CAATCTGAATTCCGGTCTCCC
DNA 2: TGGTGGCTACGACGGGATT
B20: GCAUCUU (DNA:RNA)
RNA: B1 RNA with U25G, A26C, C27A, A30U
DNA 1: CAATCTGAATTCCGGTCTCCC
DNA 2: TGGTGGCTACGACGGGATT
B21: CGCAUCU (DNA:RNA)
RNA: B1 RNA with U25C, A26G, U28A, C29U, A30C
DNA 1: CAATCTGAATTCCGGTCTCCC
DNA 2: TGGTGGCTACGACGGGATT
B22: CCGCAUC (DNA:RNA)
RNA: B7 RNA with G25C, U27G, G30U
DNA 1: CAATCTGAATTCCGGTCTCCC
DNA 2: TGGTGGCTACGACGGGATT
B23: GCGCAUC (DNA:RNA)
RNA: B7 RNA with U27G, G30U
DNA 1: CAATCTGAATTCCGGTCTCCC
DNA 2: TGGTGGCTACGACGGGATT
B24: GCAUAUC (DNA:RNA)
RNA: B7 RNA with U27A, C28U, G30U
DNA 1: CAATCTGAATTCCGGTCTCCC
DNA 2: TGGTGGCTACGACGGGATT
B25: GGUACGA (DNA:RNA)
RNA: B7 RNA with C26G, C28A, A29C, C31A
DNA 1: CAATCTGAATTCCGGTCTCCC
DNA 2: TGGTGGCTACGACGGGATT
B26: ACUUUAC (DNA:RNA)
RNA: B7 RNA with G25A, C28U, A29U, G30A
DNA 1: CAATCTGAATTCCGGTCTCCC
DNA 2: TGGTGGCTACGACGGGATT
B27: GACGUGU (DNA:RNA)
RNA: B1 RNA with U25G, U28G, C29U, A30G
DNA 1: CAATCTGAATTCCGGTCTCCC
DNA 2: TGGTGGCTACGACGGGATT
B28: AGUGAAA (DNA:RNA)
RNA: B7 RNA with G25A, C26G, C28G, G30A, C31A
DNA 1: CAATCTGAATTCCGGTCTCCC
DNA 2: TGGTGGCTACGACGGGATT
B29: AGUUGGG (DNA:RNA)
RNA: B7 RNA with G25A, C26G, C28U, A29G, C31G
DNA 1: CAATCTGAATTCCGGTCTCCC
DNA 2: TGGTGGCTACGACGGGATT
B30: ACUUACC (DNA:RNA)
RNA: B7 RNA with G25A, C28U, G30C
DNA 1: CAATCTGAATTCCGGTCTCCC
DNA 2: TGGTGGCTACGACGGGATT
B31: GACUUUG (DNA:RNA)
RNA: B1 RNA with U25G, C29U, A30U, U31G
DNA 1: CAATCTGAATTCCGGTCTCCC
DNA 2: TGGTGGCTACGACGGGATT

Substitutions are numbered along the chain they refer to; changes in the protein carry UniProt numbers. Over roughly 16,000 sequences, “ka relative to ugcaugu” has its median near 0.096; the highest 2% begin near 0.35. The list comes from a sample in which the highest values are over-represented; it also holds similar and randomly drawn sequences.

For the test, the target named is T1, RBFOX1 RRM RbFoxmut (Fox-RRM*). Kind of test: EMSA; HiTS-Eq, 1 nM pool, 10 min; buffer printed only for the single-RNA assays: 10 mM Tris pH 7.5, 150 mM NaCl, 3.4 mM EDTA, 0.001% NP-40, 30 C. As to conditions: tags: His6 N-terminal (pET28a); label: 5' 32P. In outline:
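Purified wild-type or mutant RbFox RRM at increasing concentrations was equilibrated with 1 nM of 5′-radiolabelled RNA carrying 7 randomized nucleotides for 10 min in 50 µL. Unbound RNA was separated by 8% native PAGE and sequenced. Relative association constants came from read-count changes of each RNA species compared with the control reaction, normalised to the cognate motif.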
Background: A gel shift assay detects complexes by their altered migration in electrophoresis.
Consider B1, for which the binding signal is 0.0982 KA relative to UGCAUGU.
For the molecule B2, the binding signal was 0.0641 KA relative to UGCAUGU.
As for B3, the figure is 0.0906 KA relative to UGCAUGU; as for B4, 0.09 KA relative to UGCAUGU; as for B5, 0.0903 KA relative to UGCAUGU.
For the molecule B6, the binding signal was 0.121 KA relative to UGCAUGU.
As for B7, the figure is 0.0895 KA relative to UGCAUGU; as for B8, 0.0952 KA relative to UGCAUGU; as for B9, 0.448 KA relative to UGCAUGU.
As for B10, the figure is 0.0749 KA relative to UGCAUGU.
B11: the binding signal is 0.0861 KA relative to UGCAUGU.
As for B12, the figure is 0.132 KA relative to UGCAUGU.
As to B13, the binding signal was 0.741 KA relative to UGCAUGU.
As for B14, the figure is 0.103 KA relative to UGCAUGU.
Take B15: the binding signal was 0.0858 KA relative to UGCAUGU.
As for B16, the figure is 0.1 KA relative to UGCAUGU; as for B17, 0.0737 KA relative to UGCAUGU; as for B18, 0.112 KA relative to UGCAUGU.
As for B19, the figure is 0.135 KA relative to UGCAUGU; as for B20, 0.33 KA relative to UGCAUGU.
As for B21, the figure is 0.395 KA relative to UGCAUGU; as for B22, 0.258 KA relative to UGCAUGU.
Regarding B23, the binding signal is 0.49 KA relative to UGCAUGU.
As for B24, the figure is 0.073 KA relative to UGCAUGU; as for B25, 0.165 KA relative to UGCAUGU; as for B26, 0.114 KA relative to UGCAUGU.
Take B27: the binding signal is 0.15 KA relative to UGCAUGU.
As for B28, the figure is 0.095 KA relative to UGCAUGU.
As for B29, the figure is 0.0708 KA relative to UGCAUGU; as for B30, 0.0997 KA relative to UGCAUGU.
As for B31, the figure is 0.0901 KA relative to UGCAUGU.

The values above are taken from article PMC9911399, “Two distinct binding modes provide the RNA-binding protein RbFox with extraordinary sequence specificity”.
